# Laboratory results reported in paper PMC4336329 (PLoS ONE, 2015).
# The campaign covered roughly 310,000 compounds. About 2,200 (0.71%) showed an effect of 50% or more. The effect is printed as a negative number. Shown is part of a subset that was picked to be rich in strong results.
# Molecular target: human ether-à-go-go-related gene (hERG) potassium channel (human, UniProt Q12809)
# Assay: primary screen, population patch clamp on CHO cells stably expressing hERG; higher = less effect of the substance
# Chain of human ether-à-go-go-related gene (hERG) potassium channel (Q12809 whole entry, looked up): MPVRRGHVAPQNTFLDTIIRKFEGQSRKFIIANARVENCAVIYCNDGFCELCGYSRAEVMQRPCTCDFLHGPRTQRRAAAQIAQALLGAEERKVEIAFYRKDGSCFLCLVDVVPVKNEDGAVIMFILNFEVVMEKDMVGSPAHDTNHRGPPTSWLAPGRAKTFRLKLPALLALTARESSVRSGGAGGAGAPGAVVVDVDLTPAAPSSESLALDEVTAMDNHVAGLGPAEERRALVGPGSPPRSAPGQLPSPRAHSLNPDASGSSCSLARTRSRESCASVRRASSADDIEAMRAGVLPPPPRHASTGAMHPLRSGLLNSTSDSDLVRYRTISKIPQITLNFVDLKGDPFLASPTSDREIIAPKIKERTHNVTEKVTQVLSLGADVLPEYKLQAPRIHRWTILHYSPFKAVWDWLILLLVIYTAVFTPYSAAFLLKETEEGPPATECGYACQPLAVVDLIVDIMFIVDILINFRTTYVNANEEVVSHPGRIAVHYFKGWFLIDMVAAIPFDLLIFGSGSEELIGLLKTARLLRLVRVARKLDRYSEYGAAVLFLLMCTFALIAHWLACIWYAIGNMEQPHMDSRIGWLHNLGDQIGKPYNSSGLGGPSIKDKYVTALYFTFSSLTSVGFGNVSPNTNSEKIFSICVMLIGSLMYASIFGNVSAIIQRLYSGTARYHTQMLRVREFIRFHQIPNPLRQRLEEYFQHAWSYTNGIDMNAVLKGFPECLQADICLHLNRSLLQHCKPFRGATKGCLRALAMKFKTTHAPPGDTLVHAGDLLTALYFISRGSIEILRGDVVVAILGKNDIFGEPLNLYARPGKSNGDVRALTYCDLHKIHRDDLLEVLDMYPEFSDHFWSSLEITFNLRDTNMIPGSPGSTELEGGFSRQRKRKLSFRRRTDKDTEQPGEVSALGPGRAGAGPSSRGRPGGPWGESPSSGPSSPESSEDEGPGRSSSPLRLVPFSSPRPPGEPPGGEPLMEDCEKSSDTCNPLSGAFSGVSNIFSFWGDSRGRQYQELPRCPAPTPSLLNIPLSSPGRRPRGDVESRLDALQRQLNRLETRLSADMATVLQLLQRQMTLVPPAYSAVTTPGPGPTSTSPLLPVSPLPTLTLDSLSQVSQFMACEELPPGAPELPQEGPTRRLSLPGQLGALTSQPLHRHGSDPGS
row,SMILES,"hERG current change (%, negative = inhibition) at 1uM"
1,C=CCOc1cccc(C2/C(=C(/O)c3ccc(F)cc3)C(=O)C(=O)N2CCN2CCOCC2)c1 (centres unmarked),12.9%
2,CC(C)c1ccc(O)c(CN2CCN(c3ccccc3)CC2)c1,10.3%
3,CC(Sc1nnc(Nc2ccccc2F)s1)C(=O)NC1CC1 (centres unmarked),3%
4,Cc1ccc2nc(C)cc(N/N=C/c3ccc(F)cc3)c2c1,0.285%
5,COc1ccc(N2CCN(CCCNC(=O)c3ccc(CS(=O)(=O)c4ccc(Cl)cc4)o3)CC2)cc1,-71.2%
6,COc1ccc(C(=O)C2CCCN(Cc3ccsc3)C2)cc1OC (centres unmarked),-38.5%
7,Cc1[nH]nc(N)c1-c1ccc(Cl)cc1,3.97%
8,Cc1ccc2sc(NNC(=O)c3ccc4c(c3)OCCO4)nc2c1C,8.2%
9,CSc1ccccc1OCc1cc(C(=O)NCC(C)(C)N2CCOCC2)no1,-72.2%
10,CCOc1ccc(-n2c(SCC(N)=O)nnc2-c2cccnc2)cc1,-3.26%
11,COc1ccccc1/C=C/C(=O)Nc1cccc(S(=O)(=O)NC2=NCCCCC2)c1,13.1%
12,O=C(CN1C(=O)CSC1=O)N1CCCC(Nc2ccc(F)cc2)C1 (centres unmarked),11.5%
13,O=C(O)CCN1C(=O)c2ccccc2C1=O,19.2%
14,O=C(CN1C(=O)C2CC=CCC2C1=O)N1CCN(c2ccc([N+](=O)[O-])cc2)CC1 (centres unmarked),-64.2%
15,O=C(O)C(=O)O.OCCN1CCN(CC(O)COC(c2ccc(F)cc2)c2ccc(F)cc2)CC1 (centres unmarked),-20.2%
16,COc1ccc(C2=[N+]([O-])C(C)(C)N(O)C2(C)C)cc1,10.1%
17,COCCc1ncc(CN2CCC(C(=O)Nc3ccc(-n4cccn4)cc3)CC2)cn1,-5.56%
18,Cc1nn2c(-c3ccccc3)ccnc2c1-c1ccccc1,7.57%
19,COc1ccc(Nc2nc(N)nc(CN3CCN(c4ccccn4)CC3)n2)cc1,-37.1%
20,CCN(C(=O)CSc1nc2cc(C(=O)OC)ccc2c(=O)n1Cc1ccco1)c1cccc(C)c1,7.87%
21,COc1ccc(CN(C)C(=O)c2cc(S(=O)(=O)N3CCCCCC3)ccc2OC)cc1OC,4.44%
22,CCOc1ccc(OCC)c(S(=O)(=O)NNC(=O)c2c(C)nc3ccccn23)c1,5.91%

row,SMILES,"hERG current change (%, negative = inhibition) at 1uM"
1,Cc1ccc2c(Cl)c(C(=O)NC3CC3)sc2c1,9.87%
2,COc1cc(S(=O)(=O)N(Cc2cccnc2)Cc2ccco2)ccc1-n1cnnn1,-10.7%
3,CCn1c(SCC(=O)Nc2nonc2C)nnc1-c1ccoc1C,7.63%
4,CC(=O)Nc1ccc(CN(C)CC2CCCN(CCc3cccc(C(F)(F)F)c3)C2)cc1 (centres unmarked),-18.4%
5,Cc1nc(N)nc(SCc2ccc([N+](=O)[O-])cc2)c1N,-70.8%
6,COC(=O)C1CC(=O)N(c2ccc(C)cc2)C1 (centres unmarked),4.3%
7,COc1cccc(C(=O)Nc2ccncc2)c1OC,9.58%
8,COc1ccc(OCc2n(CC(=O)OC3CC(C)CCC3C(C)C)c3ccccc3[n+]2C)cc1.[Cl-] (centres unmarked),-45.5%
9,COc1ccc(C2c3ccc(O)cc3Oc3ncn(Cc4ccco4)c(=N)c32)cc1 (centres unmarked),-43.5%
10,C[C@@H](CN1CCC(Cc2ccccc2)CC1)[C@@H](O)c1ccc(O)cc1.Cl,-60.5%
11,O=C(CCC1CCCCC1)NCCN1C2=NC[C@@H](Cc3ccccc3)N2C[C@H]1Cc1ccc(O)cc1,-0.771%
12,COc1cc(C2NC(=O)NC(C)=C2C(=O)NCc2ccccc2)c(Cl)cc1O (centres unmarked),13.7%
13,COc1ccc(NC(=O)CSc2nc3ccccc3c(=O)n2CCCO)cn1,-26.1%
14,O=C(c1ccc2c(c1)OCO2)C1CCCN(Cc2ccc(F)c(F)c2)C1 (centres unmarked),5.03%
15,Cc1cc(OC(C)C(=O)NCCCn2ccnc2)c2c(C)c(C)c(=O)oc2c1 (centres unmarked),-51.6%
16,N=c1c(C(=O)NCc2ccco2)cc2c(=O)n3ccccc3nc2n1CCc1ccccc1,-84.2%
17,CCC(C)N(C)Cc1cccc(C2(O)CCN(S(=O)(=O)c3ccc(F)cc3)CC2)c1 (centres unmarked),-30.8%
18,COC(=O)C1=C(N)Oc2cc(N(C)C)ccc2C1c1ccccc1OC (centres unmarked),-84.1%
19,COCc1ccc(C(=O)N(C)CC2CCCN(CCc3ccc(OC)cc3)C2)o1 (centres unmarked),-38.5%
20,Cc1cc(C)n(-c2cc(N3CCN(C(=O)c4ccc(C(C)(C)C)cc4)CC3)ccc2[N+](=O)[O-])n1,3.39%
21,CCC1(CC)C(=O)NC(=O)NC1=NCCc1c[nH]c2ccccc12,21.2%
22,CCC1CCCN1Cn1cnc2c([nH]c3ccc(OC)cc32)c1=O (centres unmarked),-35.8%

row,SMILES,"hERG current change (%, negative = inhibition) at 1uM"
1,O=C(/C=C/c1ccccc1)N1CCN(c2ccccn2)CC1,-3.17%
2,COc1ccc(/C=C(\NC(=O)c2ccc([N+](=O)[O-])cc2)C(=O)N2CCOCC2)cc1,-54.9%
3,Cc1n(C)c2cc(Cl)ccc2[n+]1Cc1ccccc1.[I-],4.11%
4,O=C(O)c1ccc(-n2nnnc2SCc2ccccc2)cc1,7.44%
5,O=C(N/C(=C\c1ccc([N+](=O)[O-])cc1)C(=O)N1CCOCC1)c1cccc(Br)c1,-79%
6,O=C(CSc1cccc2cccc(Cl)c12)NC1=NCCS1,2.37%
7,O=C(NCc1ccc2c(c1)OCO2)c1cnc2ccccn2c1=O,5.17%
8,CCCCCc1nc2c(c3c1CCCC3)CCCC2,-51.7%
9,Cc1ccc(S(=O)(=O)NCC2COc3ccccc3O2)cc1 (centres unmarked),6.71%
10,CCOC(=O)C1C(=O)CC(C)(O)C(C(=O)OCC)C1c1ccc(OC)cc1 (centres unmarked),-0.912%
11,COc1cc(CN2CCC(CO)(CCOc3ccccc3)CC2)cc(OC)c1OC,3.71%
12,CN1C(=O)CSc2ccc(NC(=O)Nc3ccccn3)cc21,8.01%
13,O=C(O)c1ccccc1NS(=O)(=O)c1ccccc1C(F)(F)F,5.14%
14,CC1CCCCC1NC(=O)CN1CCC(NC(=O)c2ccc([N+](=O)[O-])cc2)CC1 (centres unmarked),12.1%
15,COc1ccc(C(=O)C2CCCN(C3Cc4ccccc4C3)C2)cc1OC (centres unmarked),-33.2%
16,CCOC(=O)Cn1cnc2c(nnn2-c2cccc(OC)c2)c1=O,17%
17,COc1ccc(-c2cc3ccccc3n2CC(O)CN2CCOCC2)cc1 (centres unmarked),2.37%
18,CC(C)Oc1ccc(CCC(=O)N/N=C/c2ccc3c(c2)OCO3)cc1,16.1%
19,CCOC(=O)C1(Cc2cccc(OC)c2)CCN(Cc2cccn2-c2ccccn2)CC1,-79.4%
20,COc1ccc(-n2c(-c3ccc(Br)cc3)c[n+]3c2CCc2ccccc2-3)cc1.[Br-],-90.6%
21,CCCCN(C)C(=O)C1CCN(Cc2ccccn2)CC1.O=C(O)C(=O)O,6.35%
22,CCc1ccc(CN(C)CCc2ccccn2)cc1,-34.7%

row,SMILES,"hERG current change (%, negative = inhibition) at 1uM"
1,CCOC(=O)c1sc2nc(C)nc(NCc3cccnc3)c2c1C,10.8%
2,O=C(NCCCN1CCOCC1)C1(c2ccccc2)CCOCC1,19.2%
3,COc1ccc(CN2CCN(CCCc3ccccc3)C(CCO)C2)c(OC)c1 (centres unmarked),-39.7%
4,COc1cc(C(=S)N2CCC(Cc3ccccc3)CC2)ccc1OCC(N)=O,3.73%
5,COc1cccc2c3c(c(C)nc12)CCN3c1ccccc1,-8.76%
6,O=C(O)C(=O)O.OCC1CCCCN1CC(O)COC(c1ccc(F)cc1)c1ccc(F)cc1 (centres unmarked),-60.9%
7,O=c1[nH]nc(Cc2ccc(-c3cccc(Cl)c3)o2)c2ccccc12,6.53%
8,Cc1nnc(SCc2nnc(-c3ccccc3Br)o2)s1,18.8%
9,O=C(O)c1ccc(S(=O)(=O)NCc2ccc3c(c2)OCO3)cc1,11.3%
10,CC(C)c1ccc(NC(=O)c2ccc(NC3=NC4CS(=O)(=O)CC4S3)cc2)cc1 (centres unmarked),-0.0656%
11,CCOCCn1c(=O)c2c(nc3n2CC(C)CN3Cc2ccccc2)n(C)c1=O (centres unmarked),-14.4%
12,CN(C(=O)CSc1nc2cc(C(=O)O)ccc2c(=O)n1Cc1ccccc1)C1CCS(=O)(=O)C1 (centres unmarked),17.6%
13,Cl.O=C(CCCN1CCC(O)(c2cccc(C(F)(F)F)c2)CC1)c1ccc(F)cc1,-80.9%
14,Cc1ccc(N2C(=O)C(CN3CCCC3)C2c2ccccc2)cc1 (centres unmarked),-70.6%
15,COCCN(C(=O)c1csnn1)C(C(=O)NC1CCCC1)c1ccccc1F (centres unmarked),12.6%
16,O=C(Nc1ccccc1)/C(=C\c1cccs1)NC(=O)c1ccccc1,14.9%
17,Cc1cc(C)nc(-n2nc(C)cc2NC(=O)c2cccc(S(=O)(=O)N(C)C)c2)n1,8.89%
18,CCOc1cc(/C=C2/C(=N)N3C(=NC2=O)SN=C3S(C)(=O)=O)ccc1OS(=O)(=O)c1ccccc1,17.3%
19,COc1cccc(CCc2nnc(N)s2)c1,13.2%
20,CC1=C(C(=O)NC2CC(C)(C)Cc3c2cnn3-c2cccc(F)c2)OCCO1 (centres unmarked),-3.59%
